# Results: PubChem BioAssay AID504770 (ICCB-Longwood Screening Facility, Harvard Medical School, 2011)
# Where “and” joins values, the source holds several entries; their conditions need not be identical. Equal entries are not always repeated. Out of some 130,000 compounds screened, about 350 (0.27%) were called active. The sample holds actives, similar compounds and a random draw of the others, so the mix is not that of the screen. A number with no mark means an inactive call. Rule as the data show it: active = z-score below about -2 (passing the limit was not always enough); inactive = the rest.
# Assay: PubChem AID 504770
# Settings: E. coli YBA685 rctB-dependent plasmid, OD600 growth, 3 h; active compounds read low
row,SMILES,z-score
1,O=C(Nc1ccc(Cl)c(Cl)c1)Nc1ccnn1C1CCCCC1,-1.3
2,CC(=O)NCc1ccc(C(=O)COC(=O)c2cc(-c3ccccc3)nn2-c2ccccc2)o1,0.5
3,COc1ccc2oc(=O)c(C(=O)NC(C)(C)C)cc2c1,-0.45
4,Cc1ccc(C(=O)C(C)Sc2nnc3ccccn23)cc1 (configuration not stated),-0.05
5,Cc1c(Sc2nc3ccccc3s2)c(=O)[nH]c2cc3c(cc12)OCO3,1
6,CCOC(=O)c1sc(-c2ccccc2)nc1CSc1nccn1C,1.15
7,O=C(Nc1ccccc1)C1CCN(C(=O)c2cccs2)CC1,0.15
8,CC1CC(C)CN(c2ncnc3scc(-c4ccccc4)c23)C1 (configuration not stated),-0.7
9,O=C(CCn1c(=O)oc2ccccc21)Sc1ccc(C(F)(F)F)cc1,0.8
10,CN(C)[C@@H]1C(=O)C(C(N)=O)=C(O)[C@@]2(O)C(=O)C3=C(O)c4c(O)ccc(Cl)c4[C@@H](O)[C@H]3C[C@@H]12,-2.25 (active)
11,COc1ccc(NS(=O)(=O)N(C)C)cn1,0.3
12,O=C(OCC(=O)N1CCCC1)c1ccccc1OCc1ccccc1Cl,0.2
13,COC(=O)CN1C(=O)C(C)(C)Oc2ccc(C(=O)Nc3cccc(OC)c3)cc21,-0.45
14,Cc1ccc(C(C(=O)NCc2ccccc2)N(Cc2ccco2)C(=O)Cn2nnc3ccccc32)cc1 (configuration not stated),-0.35
15,N#Cc1c(=O)c2nc(NCCc3ccccc3)ncc2n2c(=O)c3cc(Br)ccc3[nH]c12,-1.25
16,O=C(CSc1ccccn1)Nc1cc(C(F)(F)F)cc(C(F)(F)F)c1,-0.4
17,Cn1cc(NC(=O)N2CCc3ccccc3C2)c2ccccc21,0.5
18,CC(=O)NCc1n[nH]c(=O)c2ccccc12,-0.4
19,Oc1c(Cl)cc(Cl)c(Cl)c1Cc1c(O)c(Cl)cc(Cl)c1Cl,-3.25 (active)

row,SMILES,z-score
1,CCOC(=O)/C(=C(/C)N1CCCC1)P(=S)(N1CCOCC1)N1CCOCC1,-1.8
2,OCc1nc(-c2ccccc2)cs1,-0.45
3,CCCc1cc(=O)oc2c1c(C)nn2C,0.15
4,Cc1ccccc1NC(=O)CSC(=O)c1ccccc1,0.6
5,C(=C\c1ccccc1)/CNCCCN1CCOCC1,-0.45
6,CCCOc1ccc(C2C3=C(CCCC3=O)OC3=C2C(=O)CCC3)cc1,-0.45
7,O=C(NCCN1CCOCC1)C1CCN(C(=O)c2cc3sccc3n2Cc2ccc(F)cc2)CC1,-0.45
8,Cc1c(OCC#N)ccc2c3c(c(=O)oc12)CCC3,-0.7
9,CC(C)CNC(=O)c1cc(-c2ccc(Br)cc2)on1,-0.2
10,Cc1nnsc1C(=O)NC(=O)c1ccccc1O,0.45
11,C[N+]1(CC(O)COc2ccccc2F)CCOCC1 (configuration not stated),0.45
12,O=C1CCc2cc(S(=O)(=O)NCC3CCCO3)cc3c2N1CC3 (configuration not stated),0.8
13,CC(C)N1CCC(=O)N(c2ccccc2Cl)C1=O,0.25
14,COc1ccc(-c2cc(C(=O)NCCCN3CCOCC3)no2)cc1,0.4
15,Cc1ccc(Cn2ccsc2=NC(=O)COC(=O)Cn2c(C)csc2=O)cc1,-3.3 (active)
16,O=c1c(/C=N\O)coc2ccc(F)cc12,1.15
17,O=C(Nc1ccc(F)cc1)n1ncc2cc(Cl)ccc21,1.1
18,CC1CC(C)CN(c2nc3ccccc3c(=O)n2-c2ccc(Cl)cc2)C1 (configuration not stated),-1.35
19,Cc1cccc(-n2nc(C)c3c(C)cc(=O)oc32)c1,-3.15 (active)

row,SMILES,z-score
1,CNS(=O)(=O)c1ccc2[nH]c(=O)cc(C)c2c1,0.45
2,Cc1csc(=O)n1CC(=O)OCC(=O)c1ccc(Cl)s1,1.15
3,C=CCN(C(=O)C1CCCC1)c1nc2c(s1)CCCC2,-1.05
4,CC(CC(=O)OCc1ncc(-c2ccccc2)o1)c1ccccc1 (configuration not stated),0.65
5,COc1ccc(NC(=O)c2cc(F)cc3c2OCOC3)cc1,1.45
6,CC(OC(=O)C1CCN(C(=O)c2ccc(Cl)cc2)CC1)C(=O)NC1CC1 (configuration not stated),1.3
7,CCCc1nc2c3ccccc3ncn2n1,-5.5 (active)
8,CCCCn1c2ccccc2c2n[nH]c(=S)nc21,-0.4 and 1.45
9,Cc1cc(C(=O)OCC(=O)N2C(C)CCCC2C)c2ccccc2n1 (configuration not stated),0.05
10,Cc1cc(/C=C2\C(=O)NC(=S)N(c3ccccc3F)C2=O)c(C)n1-c1ccc(Cl)c(C(=O)O)c1,-0.8
11,c1ccc(CNCc2ccc3c(c2)OCO3)cc1,-1.25
12,COc1ccccc1-c1nnc(C2CCN(S(=O)(=O)c3ccc(C)cc3)CC2)o1,0.85
13,CC(=O)Oc1ccc(OC(C)=O)c2c1C1C=CC2CC1,0.85
14,Cc1ccc(-c2nnc(NCc3ccco3)c3ccccc23)cc1C,-0.6
15,Nc1nc(/C(=C/CC(=O)O)C(=O)N[C@@H]2C(=O)N3C(C(=O)O)=CCS[C@H]23)cs1,-1.1
16,Cc1cc(C(=O)COC(=O)C2CC2C)c(C)n1-c1cccc(S(=O)(=O)N2CCOCC2)c1 (configuration not stated),-0.5
17,CCOC(=O)c1ccc(-c2cc(=O)c3ccccc3o2)cc1,-0.3
18,CN1/C(=C\C(=O)COC(=O)C(C)(C)C)C(C)(C)c2ccccc21,-0.4
19,CC(Sc1nc(N)nc(N)n1)C(=O)NC1(C#N)CCCCC1 (configuration not stated),-0.4
